# Data published in PubChem BioAssay AID1159580 (chemical genetic matrix, 2015).
# “And” between values parts separate entries of the source, which are not always exact repeats. Identical values can stand only once. Hit rate of the full screen: of about 5,500 compounds, about 2,000 (36%) were called active. Roughly 18% stayed inconclusive and do not appear here. No stated cut-off is given here; in the data, active means normalized growth mostly below about 0.91 (no sharp cut-off); inconclusive means no clear call, values can overlap the other calls; inactive means mostly above about 0.92. Some of the results follow.
# Assay: chemical genetic growth profiling, strain panel (AID 1159580);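 further: tested at 20 µM; growth read once vehicle control cultures reached saturation at 30 °C; 1 = growth at the plate median or of vehicle wells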
# Settings: S. cerevisiae deletion strains, growth OD
compound,measurement,setting,value
C=C1C(=O)O[C@@H]2C3O[C@]3(C)CC/C=C(\C)CC[C@@H]12 (stereo partly specified),normalized growth,"locus YAL013W, strain DEP1, stronger effect = lower value",0.878 (active)
same,normalized growth,"locus YAL021C, strain ccr4, stronger effect = lower value",0.967 (inactive)
same,normalized growth,"locus YAL026C, strain drs2, stronger effect = lower value",0.914 (inactive)
same,normalized growth,"locus YAL030W, strain snc1, stronger effect = lower value",0.983 (inactive)
same,normalized growth,"locus YBL061C, strain skt5, stronger effect = lower value",1.01 (inactive)
same,normalized growth,"locus YBR009C, strain hhf1, stronger effect = lower value",0.977 (inactive)
same,normalized growth,"locus YBR021W, strain FUR4, stronger effect = lower value",1.06 (inactive)
same,normalized growth,"locus YBR023C, strain chs3, stronger effect = lower value",0.964 (inactive)
same,normalized growth,"locus YBR171W, strain sec66, stronger effect = lower value",0.975 (inactive)
same,normalized growth,"locus YBR229C, strain ROT2, stronger effect = lower value",0.941 (inactive)
same,normalized growth,"locus YBR231C, strain swc5, stronger effect = lower value",1.01 (inactive)
same,normalized growth,"locus YBR279W, strain paf1, stronger effect = lower value",0.948 (inactive)
same,normalized growth,"locus YCL011C, strain gbp2, stronger effect = lower value",0.978 (inactive)
same,normalized growth,"locus YCL016C, strain dcc1, stronger effect = lower value",0.946 (inactive)
same,normalized growth,"locus YCL029C, strain bik1, stronger effect = lower value",0.905 (active)
same,normalized growth,"locus YCL069W, strain vba3, stronger effect = lower value",1 (inactive)
same,normalized growth,"locus YCR088W, strain abp1, stronger effect = lower value",0.983 (inactive)
same,normalized growth,"locus YDL005C, strain med2, stronger effect = lower value",0.989 (inactive)
same,normalized growth,"locus YDL035C, strain GPR1, stronger effect = lower value",0.838 (active)
same,normalized growth,"locus YDL040C, strain nat1, stronger effect = lower value",0.993 (inactive)
same,normalized growth,"locus YDL074C, strain BRE1, stronger effect = lower value",0.671 (active)
same,normalized growth,"locus YDL101C, strain DUN1, stronger effect = lower value",0.87 (active)
same,normalized growth,"locus YDL134C, strain PPH21, stronger effect = lower value",0.903 (inactive)
same,normalized growth,"locus YDL185W, strain tfp1, stronger effect = lower value",0.913 (inactive)
same,normalized growth,"locus YDL192W, strain arf1, stronger effect = lower value",0.729 (active)
same,normalized growth,"locus YDR001C, strain nth1, stronger effect = lower value",0.997 (inactive)
same,normalized growth,"locus YDR069C, strain doa4, stronger effect = lower value",0.981 (inactive)
same,normalized growth,"locus YDR101C, strain arx1, stronger effect = lower value",0.864 (active)
same,normalized growth,"locus YDR137W, strain rgp1, stronger effect = lower value",0.556 (active)
same,normalized growth,"locus YDR150W, strain NUM1, stronger effect = lower value",0.917 (inactive)
same,normalized growth,"locus YDR159W, strain sac3, stronger effect = lower value",1.02 (inactive)
same,normalized growth,"locus YDR162C, strain NBP2, stronger effect = lower value",0.455 (active)
same,normalized growth,"locus YDR195W, strain ref2",1.06 (inactive)
same,normalized growth,"locus YDR297W, strain sur2, stronger effect = lower value",0.998 (inactive)
same,normalized growth,"locus YDR318W, strain mcm21, stronger effect = lower value",0.739 (active)
same,normalized growth,"locus YDR334W, strain swr1, stronger effect = lower value",0.987 (inactive)
same,normalized growth,"locus YDR335W, strain msn5, stronger effect = lower value",0.976 (inactive)
same,normalized growth,"locus YDR388W, stronger effect = lower value",0.901 (active)
same,normalized growth,"locus YDR392W, strain spt3, stronger effect = lower value",0.532 (active)
same,normalized growth,"locus YDR502C, strain sam2, stronger effect = lower value",0.818 (active)
same,normalized growth,"locus YEL003W, strain gim4, stronger effect = lower value",0.973 (inactive)
same,normalized growth,"locus YEL037C, strain rad23, stronger effect = lower value",0.992 (inactive)
same,normalized growth,"locus YEL061C, strain CIN8 (second series), stronger effect = lower value",1 (inactive)
same,normalized growth,"locus YEL061C, strain CIN8, stronger effect = lower value",0.86 (active)
same,normalized growth,"locus YER015W, strain faa2, stronger effect = lower value",0.993 (inactive)
same,normalized growth,"locus YER016W, strain bim1, stronger effect = lower value",0.997 (inactive)
same,normalized growth,"locus YER110C, stronger effect = lower value",0.879 (active)
same,normalized growth,"locus YER111C, strain swi4, stronger effect = lower value",0.992 (inactive)
same,normalized growth,"locus YER155C, strain BEM2 (second series), stronger effect = lower value",0.888 (inactive)
same,normalized growth,"locus YER155C, strain BEM2, stronger effect = lower value",0.798 (active)
same,normalized growth,"locus YER167W, strain BCK2, stronger effect = lower value",0.694 (active)
same,normalized growth,"locus YFR010W, strain ubp6, stronger effect = lower value",0.992 (inactive)
same,normalized growth,"locus YGL078C, strain dbp3, stronger effect = lower value",0.937 (inactive)
same,normalized growth,"locus YGL086W, strain mad1, stronger effect = lower value",0.792 (active)
same,normalized growth,"locus YGL167C, strain pmr1, stronger effect = lower value",0.97 (inactive)
same,normalized growth,"locus YGL173C, strain kem1, stronger effect = lower value",0.956 (inactive)
same,normalized growth,"locus YGL227W, strain vid30, stronger effect = lower value",0.999 (inactive)
same,normalized growth,"locus YGL240W, strain doc1, stronger effect = lower value",0.962 (inactive)
same,normalized growth,"locus YGL248W, strain PDE1, stronger effect = lower value",0.879 (active)
same,normalized growth,"locus YGL253W, strain hxk2, stronger effect = lower value",0.963 (inactive)
same,normalized growth,"locus YGR078C, strain PAC10, stronger effect = lower value",0.695 (active)
same,normalized growth,"locus YGR135W, strain pre9, stronger effect = lower value",0.749 (active)
same,normalized growth,"locus YGR229C, strain SMI1, stronger effect = lower value",0.396 (active)
same,normalized growth,"locus YGR252W, strain gcn5, stronger effect = lower value",0.771 (inactive)
same,normalized growth,"locus YHR013C, strain ard1, stronger effect = lower value",0.894 (inactive)
same,normalized growth,"locus YHR027C, strain rpn1, stronger effect = lower value",0.991 (inactive)
same,normalized growth,"locus YHR030C, strain SLT2, stronger effect = lower value",0.722 (active) and 0.968 (inactive)
same,normalized growth,"locus YHR079C, strain IRE1 (second series), stronger effect = lower value",0.861 (active)
same,normalized growth,"locus YHR079C, strain IRE1, stronger effect = lower value",0.966 (inactive)
same,normalized growth,"locus YHR094C, strain hxt1, stronger effect = lower value",0.934 (inactive)
same,normalized growth,"locus YHR129C, strain ARP1, stronger effect = lower value",0.801 (active)
same,normalized growth,"locus YHR142W, strain chs7, stronger effect = lower value",0.962 (inactive)
same,normalized growth,"locus YHR200W, strain rpn10, stronger effect = lower value",0.924 (inactive)
same,normalized growth,"locus YIL066C, strain RNR3, stronger effect = lower value",0.7 (active)
same,normalized growth,"locus YIL073C, strain SPO22, stronger effect = lower value",0.588 (active)
same,normalized growth,"locus YIL125W, strain kgd1, stronger effect = lower value",0.937 (inactive)
same,normalized growth,"locus YIR030C, strain dcg1, stronger effect = lower value",0.912 (active)
same,normalized growth,"locus YJL092W, strain hpr5, stronger effect = lower value",0.987 (inactive)
same,normalized growth,"locus YJL095W, strain BCK1 (second series), stronger effect = lower value",0.976 (inactive)
same,normalized growth,"locus YJL095W, strain BCK1, stronger effect = lower value",0.446 (active) and 0.99 (inactive)
same,normalized growth,"locus YJL115W, strain asf1, stronger effect = lower value",0.991 (inactive)
same,normalized growth,"locus YJL129C, strain trk1, stronger effect = lower value",1 (inactive)
same,normalized growth,"locus YJL134W, strain LCB3, stronger effect = lower value",0.943 (inactive)
same,normalized growth,"locus YJL154C, strain vps35, stronger effect = lower value",0.998 (inactive)
same,normalized growth,"locus YJL164C, strain tpk1, stronger effect = lower value",0.95 (inactive)
same,normalized growth,"locus YJL166W, strain qcr8, stronger effect = lower value",0.961 (inactive)
same,normalized growth,"locus YJL168C, strain set2, stronger effect = lower value",0.914 (active)
same,normalized growth,"locus YJL187C, strain SWE1 (second series), stronger effect = lower value",0.866 (active)
same,normalized growth,"locus YJL187C, strain SWE1, stronger effect = lower value",0.963 (inactive)
same,normalized growth,"locus YJR043C, strain POL32, stronger effect = lower value",0.752 (active)
same,normalized growth,"locus YJR066W, strain TOR1, stronger effect = lower value",0.937 (inactive)
